From ChEMBL document CHEMBL4513216, “Probing the Open Global Health Chemical Diversity Library for Multistage-Active Starting Points for Next-Generation Antimalarials” (ACS Infect Dis, 2020)
The campaign covered roughly 69,000 compounds. About 8,600 (12%) showed an effect of 50% or more. Shown is part of a subset that was picked to be rich in strong results.

System: Plasmodium berghei
Test: Screen against P. berghei liver stage (PbLuc), transformed with Luciferase, at 10uM
Format: functional, HepG2
Conditions: tested at 10 uM

SMILES | INHIBITION [%]
CNc1nc2c(c(C(=O)N3CCCC3)n1)CN(C(=O)CCSC)CC2 | -36.6
Cc1noc(C)c1CN1CC[C@H]2OCC[C@@H](C(=O)NCC3CC3)[C@H]2C1 | 54.7
Cc1ccc(CN(C(=O)NC2CCS(=O)(=O)C2)C2CC2)o1 (stereo not given) | 2.79
CCOc1ccc(N2CCCN=C2NC(=O)c2cccc(C)c2)cc1 | 54
Cc1cc(C)c(CNC(=O)NC2CCOCC2)c(=O)[nH]1 | 27.7
CCCS(=O)(=O)N1CCN(CCOC)c2nc(C)ccc2C1 | 29.8
Cn1cc(C2SCC(=O)Nc3c2c(=O)[nH]n3C2CCOCC2)cn1 (stereo not given) | -70.7
CN(C)CC(=O)N1CCc2ncnc(-c3ccsc3)c2CC1 | 70.4
N[C@@H]1c2ccccc2C2(CCN(c3cc(C(F)(F)F)ccn3)CC2)[C@H]1O | 58.8
CO[C@@H]1CC[C@H]2[C@H]1OCCN2C(=O)c1nn(C)c2ccccc12 | -9.23
Cc1ccccc1N1CC2(CCN(S(=O)(=O)c3cccs3)C2)CC1=O (stereo not given) | 35.7
CC(NC(=O)NCc1cccnc1N(C)C)c1ccc(F)cc1 (stereo not given) | -12.1
Cc1noc(-c2ccnc(Oc3cccc(CN4CCCC4)c3F)c2)n1 | 83.3
Cc1ncsc1C(=O)NCc1ccc(-c2n[nH]cc2C(=O)N(C)C)cc1 | -3.05
Cc1cccn2c(NC(C)(C)C)c(C3CCN(C(=O)C4CC4)CC3)nc12 | -4.49
COc1ncc(NC(=O)Nc2cc(C)ccc2OC)cn1 | 42.6
COc1ccc(-c2cc3nn(CC(=O)NC(C)C)c(=O)n3c(C)n2)cc1 | 53.2
Cc1occc1C(=O)N(CCN(C)C)Cc1ccccn1 | 51.3
CCCc1nc(N2Cc3cnn(Cc4ccc(F)cc4)c3C2)no1 | 26.1
CCN1C(=O)CCCC12CCCN(C(=O)c1cnccn1)C2 (stereo not given) | 27.4
O=C(Nc1ccccc1)N1CC(C(=O)N2CCCC2)C2(CCOCC2)C1 (stereo not given) | -9.71
COc1ccc(CN2CCn3cc(Cn4cccn4)nc3C2)cc1 | 7.9
COC(=O)C1CCN(c2cc(C)nc(-c3ccncc3)n2)CC1 | -53.5
COc1ccccc1C1CC(=O)Nc2nc(N3CCCCC3)sc21 (stereo not given) | 15.1
CNc1cc(C)nc(-c2cc(NC)nc3[nH]ccc23)n1 | -8.51
Cc1[nH]c2nc(CNc3ccccc3Cl)nn2c(=O)c1C | -7.83
C1CC(CN2C[C@@H]3CC[C@H]2CN(Cc2nnc(C4CC4)o2)C3)C1 | 27.5

SMILES | INHIBITION [%]
Cc1cnc(N2CCCC(c3ccccc3)C2)nc1-c1ccnn1C (stereo not given) | 71
CCOC(=O)c1sc2ccsc2c1CNC(=O)C(C)OC (stereo not given) | 17.8
CN1CCC2(CCN(CC3CC3)CC2)C1=O | 23.3
NC(=O)C1CN(C(=O)Nc2ccccc2Oc2ccccc2Cl)CCO1 (stereo not given) | -67.7
COc1ccc(-n2nnnc2C2(NCc3ccco3)CCCCC2)cc1 | 24.2
COc1ccc(-c2ccnc(N)c2)c(C)c1 | 29.1
Cn1cc(CN2CCCC(c3nc(O)cc(-c4cccs4)n3)C2)cn1 (stereo not given) | -15.1
Cc1noc(C)c1CC(=O)NCC(C)N1CCOCC1 (stereo not given) | 46.1
Cc1nn(C)c2nc(N3CCC(C(O)c4nccn4C)CC3)sc12 (stereo not given) | 12.8
CCc1nccn1CC(=O)Nc1cccc(C(=O)OC)c1 | -10.9
CCc1ccc(CN2CC[C@H]3C[C@H](c4nnc(C)[nH]4)O[C@@H]3C2)o1 | -11.5
COCC(c1cccc(C(F)(F)F)c1)N(C)C(=O)c1cccnc1 (stereo not given) | -34.5
O=C(CN1C(=O)CCNC1=O)N1CCOC(c2ccc(F)cc2)C1 (stereo not given) | -141
CC(=O)N1CCC(NC(=O)c2ccc3c(c2O)OC(C)(C)C3)CC1 | 48.2
CC1(c2ncc(CN3CCN(c4ccccn4)CC3)cn2)CCCCO1 (stereo not given) | -16.85
Cc1csc(N2CCN(Cc3cnc(C)s3)CC2C)n1 (stereo not given) | 21.6
CN(C)CCOCC1CN(Cc2cccc(F)c2)Cc2nccn2C1 (stereo not given) | 86.7
Cc1cc(N2CCC(N(C)C(=O)c3cccs3)CC2)nc(C)n1 | 22
OC(CNc1ccc(Cl)cn1)CN1CCOCC1 (stereo not given) | -58.5
Cc1nc2c(c(C)c1CC(=O)NCc1ccccc1F)c(=O)[nH]n2C | 39.2
COc1ccc(N(C)Cc2nc3c(cnn3C)c(=O)[nH]2)cc1OC | 35.9
Cc1cc(CN(C)Cc2cc3c(cc2OC(F)F)OCO3)on1 | -19.9
Cc1cc(C2CCCN(CC(=O)N3CCc4ccccc43)C2)n[nH]1 (stereo not given) | 15.2
CC(C)=CCN1C[C@@H]2CC[C@H]1CN(CCC(=O)NCc1ccco1)C2 | 29.7
CCOCC1c2c(ncn2C(C)C)CCN1C(=O)C1CC1 (stereo not given) | 76.4
Cc1nc(CN(C)c2nccc(C(F)(F)F)n2)cs1 | 50.1
Cc1ccc(CN2CC[C@H]3OCC[C@@H](C(=O)NCC4CC4)[C@@H]3C2)s1 | 5.96

SMILES | INHIBITION [%]
CN1CCC(Cc2noc(CC3CC3)n2)CC1 | 48.8
CCN(CC(=O)Nc1cc(Cl)ccc1C)C(=O)c1ccncc1 | -10.8
O=c1c2c[nH]c(N3CCCCC3)nc-2cn1-c1ccc2c(c1)OCO2 | -22.9
NC(=O)[C@@H]1Cc2ccccc2CN1S(=O)(=O)N1CCCCC1 | 51
CCS(=O)(=O)CC(=O)NC(C)c1ccccc1Oc1ccccc1 (stereo not given) | -3.94
CCOc1ccc(CNC(C)c2cccc(S(=O)(=O)NC)c2)cc1 (stereo not given) | 46.6
CN(C)C(=O)c1cn2cc(-c3ccccc3Cl)n(CC3CC3)c(=O)c2n1 | -0.273
CC(C)OCc1nn(C)c2c1CCN(Cc1ccco1)C2 | -16.9
CC1CCC(NC(=O)c2nn(C)cc2I)CC1 (stereo not given) | -32.5
O=C(COCc1ccccc1)N1CCCn2cncc2C1 | 14.5
CCc1nc(NCc2ccccn2)c2c(n1)c(C)nn2C | 42.1
O=C(NCCCn1cccn1)N1CCCC1c1ccncc1 (stereo not given) | 9.3
CC(C)CCN1C[C@@H]2C[C@H](C(=O)Nc3ccccc3)[C@H](C1)O2 | 33
CC(C)(C)OCC1CN(Cc2cccs2)S(=O)(=O)c2cnccc2O1 (stereo not given) | 10.9
Cc1c(C(=O)N(CCN(C)C)Cc2ccccn2)oc2ccccc12 | 63.7
Cc1nn(C)c(C)c1C1CCCN1CC(=O)Nc1cc(C(C)C)no1 (stereo not given) | -1.14
CC(=O)N(Cc1noc(C2CC2)n1)C1CCN(CC2CCOCC2)C1 (stereo not given) | 56.6
CCC(O)CN1CCN(C(=O)c2ccc3c(c2)COC3)CC1 (stereo not given) | -9.37
Cc1cc(-c2cnc(N3CCOCC3)nc2-c2ccc(C)s2)on1 | 53
Cn1cc(CN2CCn3cc(CNC(=O)c4cccn4C)nc3C2)cn1 | 62.6
O=C(COc1ccccc1)N1CCC[C@]2(C[C@@H](OCC3CC3)CO2)C1 | 27.6
O=c1[nH]nc2c(S(=O)(=O)N3CCCC3)cccn12 | 6.12
CN(C)C(=O)CN1CCC2(CCN(CC3CC3)CC2)C1=O | 28.4
Cn1nnc2c1CCN(S(C)(=O)=O)C2COCC1CC1 (stereo not given) | 57.1
CN(CCO)CC1COCCN1C(=O)CCC1CCCC1 (stereo not given) | 39.3
CCN(Cc1cnn(C)c1)C[C@H]1CC[C@@H](Cc2cccc(C#N)c2)O1 | -15.7
O=C1CCN(C(=O)NCc2cccc(Oc3ccccc3)c2)CCN1 | 3.63

SMILES | INHIBITION [%]
CCN(Cc1ccncc1)CC1(C)Cc2c(N)nc(N)nc2O1 (stereo not given) | 14.27
CC(=O)N1CC[C@H]2OCC[C@@]2(C(=O)NCCc2ccccn2)C1 | 3.81
CCc1nc(C)c(CN2CCOC(Cc3ccccc3Cl)C2)[nH]1 (stereo not given) | 24.2
COCC(C)(C)NC(=O)CC(c1ccccc1)C(F)(F)F (stereo not given) | 29.4
COc1ccc(NC(=O)CSC(F)(F)F)cn1 | 66.7
CS(=O)(=O)N1CC2(CCN(Cc3ccccn3)C2)Cc2ccccc21 (stereo not given) | 14.3
CC(C)C(=O)N1CCN(C(=O)c2cscn2)[C@H]2CS(=O)(=O)C[C@H]21 | 26.8
Cc1cc(C(=O)N2CCCC2c2nc(O)cc(C(C)C)n2)on1 (stereo not given) | 51.5
CC(C)c1cc(N[C@H](C(N)=O)C(C)C)n2nccc2n1 | 55.2
CNC(=O)CCc1cccc(C2CCCN(c3cc(C)ncn3)C2)n1 (stereo not given) | 44.8
O=C(CN1CCC[C@H]1C(=O)O)NCCOc1cccc(Cl)c1 | 16.1
CCN(C)S(=O)(=O)N1C[C@H]2CC[C@@H](C1)N(Cc1cscn1)C2=O | -23.7
Cc1cc(C)c(C(=O)N2CCOCC2c2c(C)nn(C)c2C)o1 (stereo not given) | -79.1
O=C(COc1cccc2c1CCC2=O)NCCOc1ccccc1 | 41.8
O=c1[nH]nc2c(N3CCC(NC4CCOCC4)CC3)nccn12 | 33.3
CC(C)=CCN1CCN(C(=O)c2cc(C(C)C)no2)[C@H]2CS(=O)(=O)C[C@H]21 | -7.25
O=C(O)c1ccccc1-c1ccc(CN2CC(c3ccncn3)C2)o1 | 6.1
NC(=O)C1CN(C(=O)c2ccc(F)cc2)CCN1CCc1ccccc1 (stereo not given) | 22
CC(=O)N1CC(C(=O)N2CCCC(Cn3ccnc3C)C2)C1 (stereo not given) | -3.7
CN(CC(=O)NC(N)=O)CC1(c2ccc(Br)cc2)CC1 | -17.3
Cc1cc(CN(C)C(=O)NC2CCN(C3CC3)CC2)no1 | 3.75
CCC(CNC(=O)Cc1c(C)noc1C)N1CCCC1 (stereo not given) | 57.3
Cc1ccc(CN2CC(C(=O)N3CCCC3)C3(CCOCC3)C2)s1 (stereo not given) | -11.1
CCN(CCCNc1ncnc2cc(F)c(F)cc12)S(C)(=O)=O | -4.93
